Reference: PubChem BioAssay (NCATS)
Records with an inconclusive call do not appear. Entries that show only a call come without a potency. Calls of active or inactive are those of the source. Calls follow the shape of the dose curve; as a rule, active = well fitted inhibition curve with a large enough effect; inconclusive = small, poorly fitted or top-dose-only effect; inactive = flat fitted curve, though single readings scatter.
Potency is read from the fitted curve at half-maximal effect.

Experiment: Primary qHTS for inhibitors of nuclear receptor binding SET domain protein 2 (NSD2) in an isogenic RCH-ACV NSD2 p.E1099K mutant (9B) (AID 1645876); also: nearly all actives have a fitted effect of over 70% in size
Settings: RCH-ACV (leukaemia line) NSD2 E1099K (9B) viability, CellTiter-Glo, 72 h; series mostly up to 44.9 µM
In the case of `NC[C@H]1O[C@H](O[C@H]2[C@H](O)[C@@H](O[C@H]3O[C@H](CO)[C@@H](O)[C@H](N)[C@H]3O)[C@H](N)C[C@@H]2N)[C@H](N)C[C@@H]1O`, the Potency is reported as “inactive”. For `CC[C@H]1OC(=O)[C@H](C)[C@@H](O[C@H]2C[C@@](C)(OC)[C@@H](O)[C@H](C)O2)[C@H](C)[C@@H](O[C@@H]2O[C@H](C)C[C@H](N(C)C)[C@H]2O)[C@](C)(O)C[C@@H](C)CN(C)[C@H](C)[C@@H](O)[C@]1(C)O`, the Potency was “inactive”. In the case of `Oc1ccc(/C=C/c2cc(O)cc(O)c2)cc1`, the Potency is reported as 9.34 µM (active). For `C=CC[N+]1([C@H]2C[C@H]3[C@@H]4CC[C@H]5C[C@H](O)[C@@H](N6CCOCC6)C[C@]5(C)[C@H]4CC[C@]3(C)[C@H]2OC(C)=O)CCCC1`, the Potency was “inactive”. In the case of `CN(C)CCCSc1ccccc1NC(=O)/C=C/c1ccccc1`, the Potency is reported as “inactive”. For `CC(=O)Oc1cccc2c1C(=O)c1c(OC(C)=O)cc(C(=O)O)cc1C2=O`, the Potency was “inactive”. With `CCC[C@@H]1C[C@@H](C(=O)N[C@@H]([C@H]2O[C@H](SC)[C@H](O)[C@@H](O)[C@H]2O)[C@H](C)Cl)N(C)C1` the Potency was “inactive”. For `O=C(O)Cc1cc(I)c(Oc2ccc(O)c(I)c2)c(I)c1`, the Potency was 20.5 µM (active). In the case of `C=C1[C@H](CO)[C@@H](O)C[C@@H]1n1cnc2c(=O)[nH]c(N)nc21`, the Potency is reported as “inactive”. With `CO[C@H]1C[C@@H]2CC[C@@H](C)[C@@](O)(O2)C(=O)C(=O)N2CCCC[C@H]2C(=O)O[C@H]([C@H](C)C[C@@H]2CC[C@@H](OC(=O)C(C)(CO)CO)[C@H](OC)C2)CC(=O)[C@H](C)/C=C(\C)[C@@H](O)[C@@H](OC)C(=O)[C@H](C)C[C@H](C)/C=C/C=C/C=C/1C` the Potency was 0.204 µM (active).
